Source: PubChem BioAssay (EPA / NIEHS)
Records with an inconclusive call do not appear. Calls of active or inactive are those of the source. The calls were made as follows: active = hit-call score of the fitted dose curve at least 0.9, where 1 is the maximum; inconclusive = response in the unintended direction; inactive = score below 0.9.

Target: Peroxisome proliferator-activated receptor gamma (Homo sapiens) (UniProt P37231)
Assay: OT_PPARg_PPARgSRC1_0480: Odyssey Thera (OT) 8-hour Protein-Complementation Assay for Peroxisome Proliferator-activated Receptor Gamma / SRC-1 Co-activator (AID 2283387);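 also: nuclear to cytoplasmic split Venus YFP fluorescence ratio reporting PPARg SRC-1 interaction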
Experimental: OT_PPARg_PPARgSRC1_0480 is a cell-based assay that uses HEK293T, a human kidney cell line, with measurements taken at 8 hours after chemical dosing in a 384-well plate.OT_PPARg_PPARgSRC1_0480 is one of one assay component(s) measured or calculated from the OT_PPARg_PPARgSRC1_0480 assay. It is designed to make measurements of protein fragment complementation, a form of binding reporter, as detected with fluorescence intensity signals by Protein-fragment Complementation technology.Data from the assay component OT_PPARg_PPARgSRC1_0480 was analyzed into 1 assay endpoint. This assay endpoint, OT_PPARg_PPARgSRC1_0480, was analyzed in the positive analysis fitting direction relative to DMSO as the negative control and baseline of activity. Using a type of binding reporter, measures of receptor for gain-of-signal activity can be used to understand the binding at the pathway-level as they relate to the gene PPARG. Furthermore, this assay endpoint can be referred to as a primary readout, because the performed assay has only produced 1 assay endpoint. To generalize the intended target to other relatable targets, this assay endpoint is annotated to the nuclear receptor intended target family, where the subfamily is non-steroidal.
The OT PPARg/SRC-1 assay assessed receptor-chemical interactions using a rapidly maturing, intensely fluorescent mutant of YFP known as Venus, rationally dissected into two separate fragments. The fragments were obtained as follows: first, fragments coding for YFP1 and YFP2 (corresponding to amino acid residues 1-158 and 159-239 of the full length YFP, respectively) were generated by oligonucleotide synthesis (Blue Heron Biotechnology), and then PCR mutagenesis was used to generate the mutant fragments IFP1 and IFP2. Fusion constructs were transfected into HEK293T cells with a (Gly4Ser)2 linker between the PPARg/SRC-1 and YFP fragment genes to facilitate complementation when interacting proteins bring fragments into close proximity. The construct is transiently transfected in HEK293T cells 48 hours prior to treatment with test compounds. Cells are seeded into optical quality 384-well poly-D-lysine coated plates in MEM alpha medium (Invitrogen) supplemented with 10 percent FBS (Gemini Bio-Products) 1 percent penicillin and 1 percent streptomycin, and grown in 37C incubator equilibrated to 5 percent CO2. Cells are allowed to adhere for 24 hours prior to treatment with compounds of interest or controls for 8 hours. Cells are fixed in 4 percent formaldehyde and stained with Draq5 (BioStatus) to identify cells and subcellular compartment boundaries prior to signal detection. 8 Images per well were acquired on an Evotec Opera at 2 wavelengths (488 and 635nm), and the ratio of fluorescence in the nucleus relative to fluorescence in the cytoplasm (N/C Ratio) in the 488nm channel was calculated for a minimum of 350 cells per image.

Sequence of Peroxisome proliferator-activated receptor gamma (Homo sapiens) (P37231 whole entry, looked up): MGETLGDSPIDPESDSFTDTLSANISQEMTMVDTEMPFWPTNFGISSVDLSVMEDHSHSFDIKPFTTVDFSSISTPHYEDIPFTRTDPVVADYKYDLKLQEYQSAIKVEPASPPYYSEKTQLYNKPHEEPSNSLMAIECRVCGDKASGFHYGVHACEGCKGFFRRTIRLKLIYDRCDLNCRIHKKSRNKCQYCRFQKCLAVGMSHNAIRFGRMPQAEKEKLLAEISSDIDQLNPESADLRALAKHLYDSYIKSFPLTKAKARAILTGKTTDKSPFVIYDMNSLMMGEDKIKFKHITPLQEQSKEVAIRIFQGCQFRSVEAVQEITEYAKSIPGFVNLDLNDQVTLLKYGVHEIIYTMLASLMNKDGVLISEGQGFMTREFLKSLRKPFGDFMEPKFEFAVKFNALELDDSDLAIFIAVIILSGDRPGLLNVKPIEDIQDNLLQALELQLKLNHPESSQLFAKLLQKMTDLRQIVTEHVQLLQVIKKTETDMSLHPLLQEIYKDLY

Compound | outcome | AC50
O=C(C=Cc1ccccc1)OCc1ccccc1 | inactive | –
O=c1cc(-c2ccccc2)oc2ccccc12 | inactive | –
OC1CCCCCCCCCCC1 | inactive | –
O=C(c1ccccc1)C1CCC1 | inactive | –
CC/C=C\C/C=C\C/C=C\CCCCCCCC(=O)O | inactive | –
CC(C)(C)c1ccc(OC(=O)c2ccccc2O)cc1 | inactive | –
O=C(C(Cl)Cl)N1CCOC12CCCCC2 | inactive | –
CC(C)(C)c1ccc(-c2ccc(C(C)(C)C)cc2)cc1 | inactive | –
CC(CC=O)CCCC(C)(C)O (stereo not given) | inactive | –
O=C(OCC1CCC2OC2C1)C1CCC2OC2C1 (stereo not given) | inactive | –
CC(C)C1=CC2=CC[C@@H]3[C@](C)(CCC[C@@]3(C)C(=O)O)[C@H]2CC1 | inactive | –
O=S(=O)(O)c1ccccc1C=Cc1ccc(-c2ccc(C=Cc3ccccc3S(=O)(=O)O)cc2)cc1 | inactive | –
CCCCCCCCCCOS(=O)(=O)O | inactive | –
CO[Si](OC)(OC)c1ccccc1 | inactive | –
O=C1C(N(CO)C(=O)NCO)N(CO)C(=O)N1CO (stereo not given) | inactive | –
c1c[nH]cn1 | inactive | –
O=C1CCCC1 | inactive | –
CC(=O)OC(C)C | inactive | –
CC1=NN(c2cc(S(=O)(=O)O)ccc2Cl)C(=O)C1N=Nc1ccccc1 (stereo not given) | inactive | –
NC(CO)(CO)CO | inactive | –

Compound | outcome | AC50
CCCCOCCOC(=O)COc1nc(Cl)c(Cl)cc1Cl | inactive | –
C=C[Si](C)(C)O[Si](C)(C)C=C | inactive | –
NC(=O)c1ccccc1O | inactive | –
CCCCC/C=C\CCC=O | inactive | –
CCCCCCCC/C=C\CCCCCCCC(=O)O | inactive | –
Cc1cc(C)c(C)cc1C | inactive | –
O=S1(=O)OC(c2ccc(O)cc2)(c2ccc(O)cc2)c2ccccc21 | inactive | –
CCOC(=O)CC | inactive | –
CC(C)c1ccc2cc(C(C)C)ccc2c1 | inactive | –
CCCCCCC1(C)CCC(=O)O1 (stereo not given) | inactive | –
CCCCC(CC)CCC(CC(C)C)OS(=O)(=O)O (stereo not given) | inactive | –
CC(C)c1ccc2c(C(C)C)cc(C(C)C)c(S(=O)(=O)O)c2c1 | inactive | –
CN(C)c1ccc(N=Nc2ccccc2C(=O)O)cc1 | inactive | –
CN(C)c1ccc(C(=N)c2ccc(N(C)C)cc2)cc1 | – | 30.6 µM (active)
CCOC(=O)Cc1cccc2ccccc12 | inactive | –
CC=C1CC2C=CC1C2 (stereo not given) | inactive | –
CCCCCCCOC(=O)CCC | inactive | –
CCCCCc1ccc(Cl)cc1 | inactive | –
CCN(CCC#N)c1ccc(N=Nc2c(Cl)cc([N+](=O)[O-])cc2Cl)cc1 | inactive | –
CC1=CC[C@H]2C[C@@H]1C2(C)C | inactive | –
